# From PubChem BioAssay (Tox21)
# Records with an inconclusive call do not appear. Values without a mark were called inactive. Calls come from the whole dose curve.
# Assay: p53 small molecule agonists, cell-based qHTS assay with human liver microsomes (AID 1963577);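 note: p53 response element beta-lactamase reporter cells with liver microsomes plus NADPH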
# Details: HCT-116 p53RE-bla with human liver microsomes, ratio, 16 h; series mostly up to 66 µM; activation: at the top concentration
# Text: National Center for Advancing Translational Sciences [NCATS]
# Division of Preclinical Innovation [DPI]
# U.S. Environmental Protection Agency [EPA]
# National Institutes of Environmental Health Sciences [NIEHS]
# National Toxicology Program [NTP]
# U.S. Food and Drug Administration [FDA]
# p53, a tumor suppressor protein, is activated following cellular insult, including DNA damage and other cellular stresses. The activation of p53 regulates cell fate by inducing DNA repair, cell cycle arrest, apoptosis, or cellular senescence. The activation of p53, therefore, is a good indicator of DNA damage and other cellular stresses. […] The activation of the reporter gene under culture conditions can be detected by fluorescence intensity.
# Tox21 Assay Protocol Summary:
# The p53RE-bla cells were dispensed at 4,000cells/3ul/well in 1536-well black-clear bottom plates. After the assay plates were incubated at 37 C, 5% CO2 incubator for 5 hours, 23 nL of compounds dissolved in DMSO, positive controls or DMSO only was transferred to the assay plate. Following compound addition, 3 uL of human liver microsomes (XenoTech, Kansas City, KS) at final concentration of 0.5 mg/mL and 1uL of Beta-Nicotinamide adenine dinucleotide 2-phosphate (NADPH) at final concentration of 0.5 mg/mL were transferred to the assay plate. The plates were incubated at 37 C for 16 hours. 1 uL of LiveBLAzer detection mixture was added to each well and the plates were incubated at room temperature in the dark for 2 h.
# % is set by controls: 0 for no effect and ±100 for the full control effect.
row,SMILES,activation
1,CCCCCC(C)N (stereo not given),3.23% [at 30.3 µM]
2,CCN(CC)c1ccc2c(-c3ccc(S(=O)(=O)O)cc3S(=O)(=O)[O-])c3ccc(=[N+](CC)CC)cc-3oc2c1,0.332%
3,CO[C@H]1O[C@H](CO)[C@@H](O)[C@H](O)[C@H]1O,0.491%
4,Cn1c(=O)[nH]c2ncn(C)c2c1=O,-2.52%
5,CCCCCCCC1CCCC1=O (stereo not given),-0.12%
6,Cc1nc2ccccc2n1Cc1ccc(Cl)cc1,-3.39% [at 30.3 µM]
7,CCCCCCCCCCCCCCN(C)C,-0.299% [at 13.5 µM]
8,CC(=O)SC[C@@H](Cc1ccccc1)C(=O)NCC(=O)OCc1ccccc1,0.374% [at 30.3 µM]
9,CN(C)CC/C=C1/c2ccccc2COc2ccc(CC(=O)O)cc21,0.462% [at 30.3 µM]
10,N#Cc1ccc(C(=O)O)cc1,5.2%
11,CC(C)=CC1CC(C)CCO1 (stereo not given),-0.137%
12,COc1ccccc1NC(=O)c1cc2ccccc2cc1O,-1.24%
13,Nc1ccc(S(=O)(=O)O)cc1,0.206%
14,Cc1ccc(C)c(N)c1,0.385%
15,S=c1[nH][nH]c(=S)s1,2.35%
16,COc1ccc(N)c([N+](=O)[O-])c1,-6.42%
17,C=CC(=O)OCC[N+](C)(C)C,5.48%
18,Cc1scc2c1N(C(=O)CN1CCN(C)CC1)c1ccccc1NC2=O,-7.47% [at 30.3 µM]
19,CC(O)COC(C)(C)C (stereo not given),-0.0266%
20,CC[N+](C)(CC)CCOC(=O)C(O)(c1ccccc1)C1CCCCC1 (stereo not given),-1.7% [at 30.3 µM]

row,SMILES,activation
1,Cc1cc(SC2=C(O)C[C@@](CCc3ccc(N)cc3)(C(C)C)OC2=O)c(C(C)(C)C)cc1CO,1.28%
2,CCCCCCCCCC(=O)N(C)C,-0.0257%
3,Cc1c(C)c2c(c(C)c1OC(=O)CCC(=O)OCCO)CC[C@@](C)(CCC[C@H](C)CCC[C@H](C)CCCC(C)C)O2,1.49% [at 30.3 µM]
4,C=C(C)C(=O)OCC[N+](C)(C)C,8.37%
5,CCOc1ccccc1N,2.42%
6,CCCc1nn(C)c2c(=O)[nH]c(-c3cc(S(=O)(=O)N4CCN(C)CC4)ccc3OCC)nc12,-17.4% [at 30.3 µM]
7,CCN(CC)CCNC(=O)c1cc(Cl)c(N)cc1OC,1.16% [at 30.3 µM]
8,Cc1c[nH]c2ccccc12,-19.2% [at 30.3 µM]
9,O=C(O)c1ccccc1Cl,-4.93%
10,NCC1CCC(C(=O)Oc2ccc(CCC(=O)O)cc2)CC1 (stereo not given),1.84% [at 30.3 µM]
11,O=C(Nc1ccccc1)c1cc([N+](=O)[O-])ccc1Cl,-10.7%
12,Cc1ccc(N(CC2=NCCN2)c2cccc(O)c2)cc1,-2.24% [at 30.3 µM]
13,O=C(O)c1ccc2cc(O)ccc2c1,1.23%
14,CC(C)=CCC/C(C)=C/CC/C(C)=C/CCC(=O)OC/C=C(\C)CCC=C(C)C,-6.05% [at 30.3 µM]
15,CCOC(=O)C(O)c1ccccc1 (stereo not given),-3.44% [at 30.3 µM]
16,CCCCCCCCCCCCCCCCC(=O)O,-0.0825% [at 30.3 µM]
17,O=NN(CCCl)C(=O)NCCCl,1.28% [at 30.3 µM]
18,CCCc1ncc(C(=O)O)s1,-14% [at 30.3 µM]
19,CN(C(=O)C(Cl)Cl)c1ccc(OC(=O)c2ccco2)cc1,-0.113% [at 30.3 µM]
20,CC(=O)Nc1ccccc1C,1.64%
